Compounds with a hit are over-represented: about 1% of the library has one in this group of screens.
MEX-5 binding: C. elegans MEX-5 TCR-2 RNA binding activity; MEX-5/FITC-TCR2 RNA binding, fluorescence polarization; stronger effect = lower value; 300,000 tested, 0.38% active; activity score (negative = inhibition of binding), % at 10 µM; Q9XUB2;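 active means inhibition past about -25% in most replicates, and total fluorescence under double the plate's negative control median, limit read from the data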
Target sequence (Q9XUB2 whole entry, looked up): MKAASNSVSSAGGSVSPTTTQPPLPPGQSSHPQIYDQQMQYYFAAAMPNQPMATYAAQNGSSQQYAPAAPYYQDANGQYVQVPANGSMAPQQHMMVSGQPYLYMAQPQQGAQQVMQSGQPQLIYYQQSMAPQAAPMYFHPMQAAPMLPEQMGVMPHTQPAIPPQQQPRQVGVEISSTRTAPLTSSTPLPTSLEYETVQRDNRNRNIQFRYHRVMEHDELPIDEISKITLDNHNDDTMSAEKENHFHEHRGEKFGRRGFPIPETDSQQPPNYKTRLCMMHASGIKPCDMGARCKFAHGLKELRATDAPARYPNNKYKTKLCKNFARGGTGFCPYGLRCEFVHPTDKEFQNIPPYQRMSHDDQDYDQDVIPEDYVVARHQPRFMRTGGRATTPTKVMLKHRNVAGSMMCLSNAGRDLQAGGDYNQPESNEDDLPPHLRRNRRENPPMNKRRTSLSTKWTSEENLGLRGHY
EBV gp42 inh: EBV gp42 inhibition; Fluorescence polarization binding assay, mP read-out; inhibition, % (tested at 21.74 µM); 220,000 tested, 0.42% active; AID 1085; in the data active means inhibition above about 50%
EBNA-1 inh: blocks EBNA-1 binding to DNA. EBNA-1 DNA binding, fluorescence polarization. inhibition, % at 14.8 µM. AID 1950. 300,000 tested, 0.34% active; in the data active means inhibition above about 28%
ZTA DNA inh: blocks Epstein-Barr virus ZTA, an EBNA-1 counter-screen; 320,000 tested, 0.15% active; P03206; ZTA-DNA binding, fluorescence polarization; inhibition, % at 11 µM; in the data active means inhibition above about 33%
EBNA-1 confirm: EBNA-1 (EBV) inhibition, confirmation | shares compounds with EBNA-1 inh | Recombinant EBNA-1 DBD, Cy5-DNA fluorescence polarization | inhibition, % at 14.8 µM | 830 tested, 35% active | AID 2292;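 active means mean inhibition across replicates above a set limit taken from the earlier primary screen, cut at about 28% in these data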
ZTA counter trip: ZTA (EBV) inhibition, triplicate counter-screen. shares compounds with EBNA-1 inh. Zta-ZRE DNA binding, Cy5 fluorescence polarization. inhibition, % at 11.1 µM. 830 tested, under 10 active;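 active means mean inhibition over triplicates above a set limit taken from the primary EBNA-1 screen, cut at about 37% in these data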;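 further: purified full length Zta protein with Cy5 labeled ZRE DNA probe; inhibitors lower polarization by freeing the labeled DNA probe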
Hits are given with their value; - = inactive; ? = inconclusive; . = no result shown.

SMILES | MEX-5 binding | EBV gp42 inh | EBNA-1 inh | ZTA DNA inh | EBNA-1 confirm | ZTA counter trip
Cc1ccc(OCc2nnc(NC(=O)c3ccco3)s2)c(C)c1 | - | - | 45.6 | - | - | -
COCCn1c(SCC(=O)NC2CCCC2)nnc1-c1ccco1 | - | . | - | - | . | .
COc1nc(NC(=O)c2ccc(F)cc2)nc(OC)c1-c1ccccc1 | - | . | - | - | . | .
O=C(NNC(=O)c1ccc2ccccc2c1O)c1cccs1 | - | . | - | - | . | .
O=C(CCS(=O)(=O)Cc1ccccc1F)NCCc1ccc(Cl)cc1 | - | . | - | - | . | .
O=C(N/N=C/C(Cl)=C/c1ccccc1)c1ccc2c(c1)OCO2 | . | . | . | - | . | .
C#CCOCCOCCOCCNc1nc(N2CCN(C(=O)CCCCCCCCCCNC(=O)[C@@H](CCSC)n3cc(CCO)nn3)CC2)nc(N2CCN(C(=O)CCCCCCCCCCNC(=O)[C@@H]([C@H](C)O)n3cc(C)nn3)CC2)n1 | . | . | - | - | . | .
COc1ccc(NC(=O)NC2(C(=O)N3CCCC(C)C3)CCCCC2)cc1 (stereo not given) | - | . | - | - | . | .
Cc1ccc(-c2nnn(CC(=O)NCCc3ccc4c(c3)OCO4)n2)cc1 | - | - | 44 | - | - | -
CCCCc1cc(=O)oc2c3c(cc(OCC(=O)N4CCC[C@H]4C(=O)O)c12)OC(C)(C)CC3 | - | . | - | - | . | .
CCOC(=O)N=S(=O)(Oc1ccc([N+](=O)[O-])cc1)c1ccc(Cl)cc1 (stereo not given) | - | - | - | - | . | .
CN(c1ccccc1)S(=O)(=O)c1ccc(Cl)c(C(=O)NCc2ccccc2CN2CCCC2)c1 | . | . | . | - | . | .
CN(C)c1ccc(C(C(=O)NCC2CCCO2)N(Cc2ccccc2)C(=O)c2snc(C(N)=O)c2N)cc1 (stereo not given) | - | . | - | - | . | .
COc1ccc(NC(=O)CCC(=O)c2cccs2)cc1S(=O)(=O)Nc1ccc(Cl)cc1 | - | - | 34 | - | - | -
Cc1ccc(C)c(NC(=O)C(Sc2nc3ccccc3c(=O)n2CC(C)C)c2ccccc2)c1 (stereo not given) | - | - | 32 | - | - | -
Cc1ccc2c(C)c(C(=O)Nc3ccc(S(N)(=O)=O)cc3)oc2c1C | - | - | - | - | . | .
Cn1cc(/C=C2/SC(=O)N(CC(=O)Nc3ccc4c(c3)OCO4)C2=O)c2ccccc21 | - | - | 56.4 | - | 64.3 | -
NC(=O)c1cc(-c2ccccc2)sc1NC(=O)Cc1ccc(S(=O)(=O)N2CCOCC2)s1 | - | - | 31 | - | 53 | -
CCOc1ccc(NC(=O)C2C3C=CC4(O3)C2C(=O)N(Cc2cccnc2)C4C(=O)NC2CCCCC2)cc1 (stereo not given) | - | . | - | - | . | .
O=C(c1ncn(Cc2ccccc2)c1C(=O)N1CCc2ccccc2C1)N1CCc2ccccc2C1 | . | . | . | - | . | .
Cc1ccccc1CNC(=O)C1CCN(c2nnc(N3CCCC3=O)s2)CC1 | - | . | 96.3 | - | - | -
O=C(NCC1OCCc2ccccc21)c1ccc(NC(=O)c2ccc(Cl)cc2Cl)cc1 (stereo not given) | - | - | 70.4 | - | 46.6 | -
COC(=O)c1ccc2nc(NC(=O)CCS(=O)(=O)c3ccccc3)sc2c1 | - | . | 44.4 | - | 51.7 | -
CC1(OC(=O)c2cccs2)C(=O)C=C2C=C(c3ccc(C#N)cc3)OC=C2C1=O (stereo not given) | - | . | - | - | . | .
COc1ccc(C(=O)Nc2ccc(C3(C#N)CCCC3)cc2)cc1 | - | - | 55.8 | - | - | -
SMILES | MEX-5 binding | EBV gp42 inh | EBNA-1 inh | ZTA DNA inh | EBNA-1 confirm | ZTA counter trip
CC(=O)NC(=S)Nc1ccc(NC(=S)NC(=O)/C=C/c2ccco2)cc1 | - | - | 42.6 | - | 31.8 | -
COc1cccc(-c2ccc(NC(=O)C3CCCN(Cc4cnn(C(C)C)c4)C3)cc2)c1 (stereo not given) | - | . | - | - | . | .
Cc1cccc(N(C(=O)c2snc(C(N)=O)c2N)C(C(=O)NCC2CCCO2)c2ccc(N(C)C)cc2)c1C (stereo not given) | - | . | 40 | - | 97 | -
COc1ccc(C2CC(C(F)(F)F)n3nc(C(=O)Nc4ccc5c(c4)OCO5)cc3N2)cc1 (stereo not given) | - | - | 40 | - | 110 | -
O=c1c2cc(Br)cc(Br)c2oc2nc3n(c(=O)c12)CCCS3 | - | - | - | - | . | .
C=CCn1c(SCC(=O)NCc2ccco2)nc2sc(C)c(C)c2c1=O | - | - | 41.6 | - | - | -
COc1ccc(C2CC(=O)C(C=NCC(C)C)=C(O)C2)cc1 (stereo not given) | - | . | . | . | . | .
Cc1cccc(OCC(=O)N/N=C\C=C\c2ccc3c(c2)OCO3)c1C | . | - | 58.7 | - | 80.3 | -
Cc1ccccc1NC(=S)N=Nc1c(O)n(C)c2ccc(S(=O)(=O)N3CCOCC3)cc12 | - | - | 42 | - | - | -
Cc1c(NS(=O)(=O)c2ccc3c(c2)CCN3C(=O)C2CC2)c(=O)n(-c2ccccc2)n1C | - | - | 42.8 | - | - | -
O=c1[nH]cc(S(=O)(=O)N2CCN(c3cccc(C(F)(F)F)c3)CC2)c(=O)[nH]1 | - | . | 31 | - | - | -
Cc1c(Cl)cccc1NC(=O)c1ccc(OCC(=O)NCc2ccccc2)cc1 | - | - | 33.1 | - | 44.5 | -
COc1cc(NC(=O)COc2ccccc2)ccc1NC(=O)c1ccco1 | - | . | - | - | . | .
O=C(N/N=C/c1ccc(O)cc1)c1nc(-c2ccccc2)n(-c2ccccc2)n1 | - | - | 31 | - | 31 | -
COc1ccc(N2CCN(S(=O)(=O)c3ccc(C(=O)NCc4ccco4)cc3)CC2)cc1 | - | - | 38 | - | - | -
N#Cc1c2ncn(CC(=O)c3ccc(Br)cc3)c(=O)c2c2n1CCC2 | - | - | 28.8 | - | 136.1 | -
Cc1ccc(C)c(SCC(=O)OC/C(O)=C(\C#N)c2nc3ccccc3[nH]2)c1 | - | - | . | . | . | .
CCOc1ccc2noc3c2c1C(=O)c1ccccc1-3 | ? | - | - | - | . | .
O=S(=O)(Nc1nc(-c2ccccc2)cs1)c1cc(Cl)ccc1Cl | - | . | 30.8 | - | - | -
N#C/C(=C\c1cn(CCOc2ccccc2F)c2ccccc12)C(=O)NCc1cccs1 | - | - | 124.1 | - | - | -
CC1=CC2=NC(=O)/C(=C\c3cn(C)c4ccccc34)C(=N)N2O1 | - | - | 40 | - | 91 | -
Cc1cccc(NS(=O)(=O)c2cccc(C(=O)N3CCCC(C(F)(F)F)C3)c2)c1 (stereo not given) | - | . | - | - | . | .
Clc1cccc(Cl)c1/C=C/c1ccn[nH]1 | - | . | - | - | . | .
CCCOC(=O)c1cccc(NC(=O)COc2ccc([N+](=O)[O-])cc2)c1 | - | - | 109.0 | - | - | -
CC(=O)Nc1ccc(/C=C/c2nc(-c3ccccc3O)n[nH]2)cc1 | - | . | 45 | - | - | -
CN(C)c1cc[n+](/C(C(=S)Nc2ccc(SC(F)F)cc2)=C(/[O-])c2ccccc2)cc1 | - | - | 58 | - | 43 | -
Cc1sc2nc(SCC(=O)Nc3ccccc3F)[nH]c(=O)c2c1C | - | . | 29.7 | - | 42.3 | -
COc1cc(NC(=O)COC(=O)/C=C/c2ccc(Cl)cc2Cl)cc(OC)c1 | - | - | 53 | - | 59 | -
O=C(CCCn1c(=S)[nH]c2cc3c(cc2c1=O)OCO3)NCCc1ccccc1Cl | - | . | - | - | . | .
Cc1c(C(=O)NCc2ccc3c(c2)OCO3)sc2nc(-c3ccc(F)cc3)cn12 | - | - | 37 | - | - | -

Bioassay records deposited in PubChem by several laboratories.
